The record followed here is PubChem BioAssay (NCI).

Compounds without any hit were thinned out: in the full panel of roughly 83,000, 20% have a hit.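 Activity criterion: percent growth below 10, measured after cells in 96-well plates were exposed to a single compound concentration for 48 hours.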 Calls of active or inactive are those of the source.

The experiment deals with M14 melanoma. In words: NCI-60 one-dose screen, 48 h (100 = growth as untreated, 0 = no growth, -100 = all killed). The conditions noted are these: 10 µM unless noted. As to the method: Growth inhibition of the M14 human tumor cell line is measured as a screen for anti-cancer activity. Cells are grown in 96 well plates and exposed to the test compound for 48 hours. Compounds are tested at a single concentration, which is 10^-5 M for most compounds. The reported endpoint is percent growth (GI% or GIPRCNT), where numbers from 0 - 100% represent growth inhibition, and numbers from -100% - 0 represent cell death. For example, a value of 40 represents 60% growth inhibition. A value of 0 means no net growth occurred over the course of the experiment. A value of -40 indicates 40% of cells at the beginning of the experiment died by the end of the experiment. A value of -100 means all cells are dead at the end of the experiment.
NCI-60 Human Tumor Cell Lines Screen was performed using the standard one-dose NCI protocol, which is described in more detail at https://dtp.cancer.gov/discovery_development/nci-60/default.htm.
Compounds with GIPRCNT values below 10 were considered active. Activity score was based on GIPRCNT using the following formula: […]
Score is 0 for GIPRCNT values of 100 or above, 50 for GIPRCNT values of 0, and 100 for GIPRCNT values of -100.
With `OCC(O)COc1ccc(Cl)cc1Cl` (stereo not given), the growth was 95.9% (inactive).
The figure for `O=S(=O)(O)c1cccnc1` is 140% (inactive); for `O=C(NC(=S)N1CC=CCC1)c1ccccc1` it is 95.8% (inactive).
The figure for `Nc1ccn(C2CC(N)C(CO)O2)c(=O)n1` (stereo not given) is 66.2% (inactive).
For the molecule `CCCc1cccc(CCC)c1NC(=O)Nc1cc(Cl)cc(Cl)c1`, the growth was 101% (inactive).
The figure for `CC(=O)c1ccc(C)cc1` is 107% (inactive).
On to `Cc1ccc(C)c(CN(C)C)c1O`, for which the growth is 105% (inactive).
For the molecule `c1ccc2c(NCCCN3CCN(CCCNc4c5ccccc5nc5ccccc45)CC3)c3ccccc3nc2c1`, the growth was -81% [100 µM] (active).
On to `CC(=O)OCC1OC(n2cnc3c(=S)nc(N)[nH]c32)C(OC(C)=O)C1OC(C)=O` (stereo not given), for which the growth is 37.6% (inactive).
The figure for `Cc1ccccc1NC(=O)Oc1ccc(Cl)cc1C(=O)c1ccccc1` is 103% (inactive); for `Cn1c2ccccc2c2nnc(NCCCCO)nc21` it is 88% (inactive).
As for `CS(=O)(=O)c1ccc(/C=C\C(=O)O)cc1`, the growth is 94.9% (inactive).
As for `CCCCCCCCNC(=O)C(C)C`, the growth is 95.5% (inactive).
The figure for `CC(C)(C)CC1(C)NC(=O)NC1=O` (stereo not given) is 104% (inactive); for `Nc1c(O)c(S(=O)(=O)O)c(O)c2c1C(=O)c1ccccc1C2=O` it is 35% (inactive); for `CC(=O)N=c1ccc2nc3c(cc(N)c4ccccc43)oc-2c1` it is -68.8% (active).
For the molecule `CC(=O)OCC1CCC(COC(C)=O)CC1` (stereo not given), the growth is 111% (inactive).
Take `Cc1[nH]c(=S)[nH]c(=O)c1C`: the growth was 109% (inactive).
On to `C=CCNC(=S)N/C=C(/C(=O)c1ccccc1)c1ccccc1`, for which the growth was 91.9% (inactive).
As for `C=C(c1ccc(N(C)C)cc1)c1ccc(N(C)C)cc1`, the growth was -47.2% (active).
To `CCCCOC(=O)c1ccccc1O` belongs 117% (inactive); to `Cc1ccc(S(N)(=O)=O)cc1Cl`, 105% (inactive).
The figure for `CCOC(=O)c1cc(Cl)c(O)c(Cl)c1` is 105% (inactive).
Take `CC(C)=CCC[C@@H](C)[C@H]1CC[C@@]2(C)C3=C(CC[C@]12C)[C@@]1(C)CC[C@H](O)C(C)(C)[C@@H]1CC3`: the growth was 108% (inactive).
To `O=C(NCCc1ccccc1)/C(=C\c1ccc(Cl)cc1Cl)NC(=O)c1ccccc1` belongs 96.4% (inactive).
On to `Cc1nc(C)c(C(=O)O)cc1C(=O)O`, for which the growth was 114% (inactive).
The figure for `Clc1cccc(Cl)c1CSc1nc2ccccc2n2cccc12` is 94.1% (inactive); for `COC1=C(OC)C(=O)C(SC/C=C(\C)CCCC(C)CCCC(C)CCCC(C)C)=CC1=O` (stereo not given) it is 26.9% (inactive); for `CC(=O)OC/C(C)=C\CC(C)COC(C)=O` (stereo not given) it is 96.4% (inactive).
To `CCNc1ccc2ccccc2c1N=Nc1ccc(N=Nc2ccccc2)cc1` belongs 104% (inactive); to `CCN(CC)CCOC(=O)Nc1c(C(C)C)cccc1C(C)C`, 107% (inactive); to `CSCCC(NC(=O)C(Cl)Cl)C(=O)O` (stereo not given), 93.8% (inactive).
`CC(c1ccccc1)N(C)C` (stereo not given): the growth was 92.1% (inactive).
As to `O=C1C=C[C@H](O)[C@@]2(CO)O[C@@H]12`, the growth was 85.9% (inactive).
Consider `C=CCC(OC(C)=O)c1ccc(C(C)C)cc1` (stereo not given), for which the growth is 114% (inactive).
With `CC(C)Sc1ncnc2nc[nH]c12`, the growth was 105% (inactive).
On to `C=CC(C)(C)n1cc(C2=C(O)C(=O)C(c3cn(C(C)(C)C=C)c4ccccc34)=C(O)C2=O)c2ccccc21`, for which the growth is 69.9% (inactive).
The figure for `CC(=O)Nc1ccc(/C=C2\SC(=S)N(/C=C(\C(C)=O)C(N)=O)C2=O)cc1` is 81% (inactive); for `C/C(O)=C(/C=N/C(=S)Nc1ccccc1)C(=O)Nc1ccccc1C` it is 100% (inactive); for `CC(=O)NC(CCc1ccc(Cl)c(Cl)c1)c1cccc(O)c(=O)c1` (stereo not given) it is -44.2% (active).
